proKLK7 act: activators of human kallikrein-7 zymogen; P49862; purified proKLK7, EDANS-DABCYL substrate fluorescence; 100% is mature enzyme control, 0% vehicle; activation, % at 7 µM; 0.9% of 370,000 active; AID 652039;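 active means activation above the mean of all tested compounds plus 3 SD, computed per campaign excluding outliers beyond control limits, cut at about 13% in these data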
ADAM10 inh: inhibits human ADAM10; O14672; recombinant ADAM10, EDANS/DABCYL FRET peptide cleavage, 3 h; inhibition, % at 7 µM; 0.62% of 370,000 active;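 active means inhibition above a per-campaign cutoff equal to the mean of compounds falling between control-based bounds plus 3 SD, cut at about 20% in these data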
ADAM17 inh: ADAM17 inhibition, QFRET primary screen; recombinant ADAM17, EDANS/DABCYL FRET peptide cleavage; inhibition, % at 6.95 µM; 0.83% of 370,000 active;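 active means inhibition above the mean of compounds lying between control limits plus 3 SD, set per campaign, cut at about 8.5% in these data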
PLC-gamma1 inh: blocks human PLC-gamma1 enzyme activity | purified PLC-gamma1, fluorogenic substrate, fluorescence | inhibition, % at 12.2 µM | 0.84% of 370,000 active | AID 720700; in the data active means inhibition above about 9.5%
HGIII-sPLA2 inh: Inhibits HGIII-sPLA2 liposome hydrolysis, primary screen; inhibition, % at 12.2 µM; QFRET BODIPY PC-A2 liposome hydrolysis, fluorescence; 0.56% of 370,000 active; Q9NZ20;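 active means inhibition above mean plus 3 SD of compounds lying within the high and low control bounds, cut at about 19% in these data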
PLC-beta3 inh: PLC-beta3 (human) inhibition, primary screen | Purified PLC-beta3, fluorogenic substrate, fluorescence | inhibition, % at 12.2 µM | 0.18% of 370,000 active | AID 720704 | Q01970; in the data active means inhibition above about 11%
hGIII sPLA2 conf: human GIII-sPLA2 inhibition, confirmation. shares compounds with HGIII-sPLA2 inh. inhibition, % at 12.2 µM. AID 743280. 34% of 2,000 active. recombinant hGIII-sPLA2, BODIPY PC-A2 QFRET fluorescence;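 active means mean inhibition across triplicates above the hit cutoff set in the earlier primary screen, cut at about 19% in these data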
BODIPY interf: 535nm fluorescence interference, HGIII-sPLA2 counter-screen; BODIPY FL product fluorescence interference, QFRET; AID 743282; inhibition, % at 12.2 µM; 8.5% of 2,000 active; shares compounds with HGIII-sPLA2 inh;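 active means average inhibition above the solvent-only control mean plus 3 SD, cut at about 6% in these data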
535nm interf DR: 535nm optical interference dose response, HGIII-sPLA2 counter-screen. shares compounds with HGIII-sPLA2 inh. BODIPY FL product fluorescence interference, cell-free. IC50, µM. 240 tested, under 10 active. AID 743455;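 active means IC50 at or below 10 µM; inactive means IC50 above 10 µM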
Each line names hits and unclear results; the compound was inactive in the other large screens (follow-up assays come after a bar, where shown). An excerpt weighted towards active compounds, which were near 3.4% of everything screened.

O=C(OCn1nnc2ccccc2c1=O)c1cc(-c2ccccc2)nc2ccccc12	HGIII-sPLA2 inh 23 | hGIII sPLA2 conf inactive | BODIPY interf inactive
CCCCn1c(/C=N/Nc2nc3ccccc3[nH]2)nc2ccccc21	HGIII-sPLA2 inh 35.4 | hGIII sPLA2 conf 31.1 | BODIPY interf inactive
COc1ccc2nc(NC(=O)C3CCN(C(=O)c4ccco4)CC3)sc2c1	none
O=C(CNC(=O)c1ccco1)Nc1ccc(N2CCCCCC2)cc1	HGIII-sPLA2 inh 22.5 | hGIII sPLA2 conf inactive | BODIPY interf inactive
O=c1[nH]c(C2CCN(S(=O)(=O)c3ccc4c(c3)OCCO4)CC2)nc2c1nnn2Cc1ccc(F)cc1	none
Cc1ccc(NC(=O)Cn2cccc2C2=NC(c3ccccc3)CO2)cc1C (centres undefined)	HGIII-sPLA2 inh 21.5 | hGIII sPLA2 conf inactive | BODIPY interf inactive
Cc1ccc(-c2nnc(SCC(=O)Nc3ccc4c(c3)OCCO4)n2-c2ccc(C)cc2)cc1	HGIII-sPLA2 inh 20.8 | hGIII sPLA2 conf inactive | BODIPY interf inactive
Cc1ccc(C)c(N2CCN(C(=O)c3ccc(CS(=O)Cc4ccc(Cl)cc4)o3)CC2)c1 (centres undefined)	none
CCc1ccccc1NC(=O)CCS(=O)(=O)c1ccc(C)cc1	HGIII-sPLA2 inh 19.7 | hGIII sPLA2 conf inactive | BODIPY interf inactive
O=C(COC(=O)/C=C/c1cccc(F)c1)Nc1ccccc1	none
COc1ccc(C(=O)NCCS(=O)(=O)N2CCCCCC2)cc1	none
Nc1[nH]c(=O)nc(Nc2ccccc2)c1N=O	none
CSc1cccc(NC(N)=S)c1	HGIII-sPLA2 inh 19.7 | hGIII sPLA2 conf inactive | BODIPY interf inactive
Cc1c(C(=O)NCc2ccccn2)oc2ccc(S(=O)(=O)N3CCC4(CC3)OCCO4)cc12	none
O=S(=O)(Nc1ccc2c(c1)OCO2)c1ccc(F)c(F)c1	none
CCCC[C@@H]1C(=O)N2N=Cc3cc(C)c(C)cc3[C@H]2N2N=Cc3cc(C)c(C)cc3[C@@H]12	HGIII-sPLA2 inh 20.5 | hGIII sPLA2 conf inactive | BODIPY interf inactive
COc1cc(OC)c(S(=O)(=O)Nc2ccccc2N2CCOCC2)cc1NC(C)=O	none
Cc1cccc(NC(=S)NNC(=O)c2csc(C)c2)c1	HGIII-sPLA2 inh 27 | hGIII sPLA2 conf 38 | BODIPY interf inactive | 535nm interf DR inactive
COc1ccccc1CCC(=O)Nc1ccc(C)cc1Cl	none
COC(=O)c1c(NC(=O)CSc2nc3ccccc3c(=O)n2Cc2ccco2)sc(C)c1C	HGIII-sPLA2 inh 19.4 | hGIII sPLA2 conf inactive | BODIPY interf inactive
COc1cccc(-c2ncn(CCc3ccccc3OC)c2C(C)C)c1	none
Cc1cccc(C)c1NS(=O)(=O)c1cc2c3c(c1)CCN3C(=O)CC2	none
NC(=S)NN=Cc1nccc2c(C(F)(F)C(F)(F)C(F)(F)F)cccc12	HGIII-sPLA2 inh 31.4 | hGIII sPLA2 conf 38.6 | BODIPY interf inactive | 535nm interf DR inactive
O=S(=O)(O)c1cc(O)c(N=Nc2ccc(O)cc2O)c2ccccc12	HGIII-sPLA2 inh 22.8 | hGIII sPLA2 conf inactive | BODIPY interf inactive
O=[N+]([O-])c1ccc(Sc2ccncn2)c([N+](=O)[O-])c1	none
O=S1(=O)c2ccc(Br)cc2OC2CCCC[C@@H]2N1Cc1ccccc1 (some centres undefined)	none
c1cn2cc(-c3ccc(CN4CCOCC4)cc3)ccc2n1	none
CCn1c(NC(=S)Nc2ccccc2)nc2ccccc21	HGIII-sPLA2 inh 22.6 | hGIII sPLA2 conf 24.4 | BODIPY interf inactive
CCOc1ccc(CSC(=N)N)cc1[N+](=O)[O-]	HGIII-sPLA2 inh 21.9 | hGIII sPLA2 conf inactive | BODIPY interf inactive
COCCCN1C(=O)c2[nH]nc(-c3cc(C)cc(C)c3O)c2C1c1ccc(O)c(OC)c1 (centres undefined)	none
Cc1cc(C)c2c(c1)/C(=N/Nc1ccc(S(N)(=O)=O)cc1[N+](=O)[O-])CCC2	HGIII-sPLA2 inh 19.6 | hGIII sPLA2 conf inactive | BODIPY interf 7.5
O=C(OCc1cccc([N+](=O)[O-])c1)c1ccc[nH]c1=O	none
CN(C)c1ccc(-c2cc(O)c3ncccc3c2)cc1	HGIII-sPLA2 inh 26.5 | hGIII sPLA2 conf inactive | BODIPY interf inactive
CC(=O)c1cc(CN2C(=O)CCC2=O)cs1	HGIII-sPLA2 inh 20 | hGIII sPLA2 conf inactive | BODIPY interf inactive
COc1ccccc1NC(=S)N1CCC(c2nc3cc(C)c(C)cc3[nH]2)CC1	HGIII-sPLA2 inh 21 | hGIII sPLA2 conf inactive | BODIPY interf inactive
Cc1cc2ncn(N)c2cc1C	HGIII-sPLA2 inh 90 | hGIII sPLA2 conf inactive | BODIPY interf inactive
COC(=O)c1cc(C(=O)Nc2nc3ccccc3[nH]2)cc([N+](=O)[O-])c1	HGIII-sPLA2 inh 29 | hGIII sPLA2 conf inactive | BODIPY interf 7.0
Cc1ccc(-c2nnc(SCC(=O)NNC(=S)Nc3ccccc3)n2C2CCCCC2)cc1	HGIII-sPLA2 inh 28.4 | hGIII sPLA2 conf 33.3 | BODIPY interf inactive | 535nm interf DR inactive
COc1cc(OC)c(C2Nc3cccc4cccc(c34)N2)c(OC)c1	HGIII-sPLA2 inh 22.2 | hGIII sPLA2 conf 37.2 | BODIPY interf inactive | 535nm interf DR inactive
O=C(CSc1nc2ccccc2s1)NNC(=S)Nc1ccc(Cl)cc1	HGIII-sPLA2 inh 25.6 | hGIII sPLA2 conf inactive | BODIPY interf inactive
COc1ccc(NC(=S)NN2C(C)CCCC2C)cc1 (centres undefined)	none
COc1ccc(C(=O)OCc2ccccc2C#N)cc1S(=O)(=O)N1CCOCC1	none
CCNc1oc(/C=C/c2ccc(OCC)cc2)nc1C#N	none
O=C(NC(=S)Nc1ccccc1N1CCCC1)c1ccc([N+](=O)[O-])cc1	HGIII-sPLA2 inh 31 | hGIII sPLA2 conf 34 | BODIPY interf inactive | 535nm interf DR inactive
CC1(C)CC(=O)C=C(Nc2ccc(Br)cn2)C1	HGIII-sPLA2 inh 21.2 | hGIII sPLA2 conf inactive | BODIPY interf inactive
NC(=S)N/N=C/c1c(O)c(Br)cc2oc3c(c12)CCCC3	HGIII-sPLA2 inh 33 | hGIII sPLA2 conf 31 | BODIPY interf 6.2
CCCN(C(=O)Cc1csc(-c2ccccc2)n1)C1CCS(=O)(=O)C1 (centres undefined)	none
O=C(OCCOc1ccccc1)c1cc(S(=O)(=O)N2CCOCC2)ccc1Cl	none
